Reference: PubChem BioAssay
Potency and affinity values are given separately. Calls of active or inactive are those of the source. Unless noted, the limit is not given here; nearly all actives have IC50 up to about 0.98 µM.

target: Calcium-dependent protein kinase 1 (Plasmodium falciparum (isolate 3D7)) (UniProt P62344); experiment: PfCDPK1 kinase inhibitors, biochemical, TCAMS library (AID 1159585); conditions: recombinant PfCDPK1, Kinase-Glo ATP depletion luminescence;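 also: inhibitors leave more ATP so luminescence rises with inhibition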
Sequence (P62344 whole entry, looked up): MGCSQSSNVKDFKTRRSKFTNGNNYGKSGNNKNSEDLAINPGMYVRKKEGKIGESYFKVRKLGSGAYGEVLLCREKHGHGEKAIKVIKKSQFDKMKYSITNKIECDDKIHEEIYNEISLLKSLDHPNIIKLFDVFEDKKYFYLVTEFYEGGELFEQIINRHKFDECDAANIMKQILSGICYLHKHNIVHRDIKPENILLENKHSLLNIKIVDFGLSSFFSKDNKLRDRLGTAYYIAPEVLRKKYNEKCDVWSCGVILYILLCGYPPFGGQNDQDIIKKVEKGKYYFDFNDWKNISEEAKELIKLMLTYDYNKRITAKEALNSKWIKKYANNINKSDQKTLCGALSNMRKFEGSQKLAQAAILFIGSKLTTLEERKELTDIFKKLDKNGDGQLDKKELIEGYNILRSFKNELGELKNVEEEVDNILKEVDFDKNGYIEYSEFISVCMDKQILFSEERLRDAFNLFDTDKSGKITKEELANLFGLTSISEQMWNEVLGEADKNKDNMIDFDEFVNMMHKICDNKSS

outcome, inactive:
CC(C)c1ccc(CN2CCCCC(NC(=O)c3cc(-c4ccccc4Cl)cs3)C2)cc1 (stereo not given)
Cc1cccc2[nH]c(-c3cccc(-c4cccc(CNCCCN5CCCC5=O)c4)c3)nc12
O=C(Nc1cccc(-c2cccc(-c3nc4ccccc4[nH]3)c2)c1)N[C@@H]1C[C@H]1c1ccccc1
O=C1C(c2ccccc2)=C(Nc2cc(Cl)cc(Cl)c2)c2ccccc21
O=C(NC1CC1)c1ccc(Cn2c(SCc3cccc(Cl)c3)nc3ccccc3c2=O)cc1
COc1ccc2nc(C)cc(NN=Cc3ccccc3Cl)c2c1
Clc1ccc2c(NCCNc3ccnc4cc(Cl)ccc34)ccnc2c1
O=C(Nc1cccc(CN2CCN(Cc3ccc(O)cc3)CC2)c1)c1ccc(Cl)c(Cl)c1
Cc1[nH]c(C)c(-c2ccc(CCc3ccc(N)cc3)cc2)c(=O)c1Cl
CC(CNC(=O)c1cc2c(Cl)cc(Cl)cc2[nH]1)CNc1cc(=O)c2ccccc2[nH]1 (stereo not given)
C=C[C@H]1CN(CCCCCCC)CC[C@H]1CCN(C)c1ccnc2ccc(OC)cc12
Fc1ccc2ncc(Cl)c(CCN3CCC(NCc4cc5c(cn4)OCCO5)CC3)c2c1
CC(C)(C)c1ccc(N2C(N)=NC(N)=NC2(C)C)cc1
CCN(CC(C)O)C(=O)c1ccc(-c2ccc(-c3nc4c(C)cccc4[nH]3)cc2)cc1 (stereo not given)
CN1CCC(C(=O)Nc2ccc(-c3cccc(-c4nc5ccc(C(F)(F)F)cc5[nH]4)c3)cc2)CC1
O=C1C(c2ccccc2)=C(Nc2ccc(Cl)cc2)c2ccccc21
Cc1cc(O)c(-c2cc(C(=O)Nc3cccnc3)[nH]n2)cc1C
CCCC(C)Nc1nc(C)cc(N[C@@H](CC(C)C)C(=O)NCc2ccc(C)cc2)n1 (stereo not given in full)
O=C(NC1CC1)c1cnc(N2CCCC(c3ccccc3)C2)c(Cl)c1 (stereo not given)
CCCCSc1c(CNCCCCCCNCc2ccc3ccccc3c2SCCCC)ccc2ccccc12
Cc1cccc2[nH]c(-c3ccc(-c4cccc(NC(=O)NCc5cccc(F)c5)c4)cc3)nc12
COc1ccc(CN(C)CCCSc2ccc(NC(=O)c3cccc4c(=O)cc(-c5ccccc5)[nH]c34)cc2)cc1OC
O=C(/C=C/c1ccc(Cl)c(Cl)c1)NCCCCCN1CCCN(C(=O)Nc2cccc(F)c2)CC1
NC(=O)COc1cccc2c1CCN(CCN1CCC(NC(=O)c3ccc(-c4ccc(Cl)cc4)cc3)CC1)C2
CN1CCC(NCc2cccc(-c3cccc(-c4nc5ccc(C(F)(F)F)cc5[nH]4)c3)c2)CC1
Cn1ncc2c3c(CCN4CCC(NCc5cc6c(cn5)OCCO6)CC4)c(Cl)cnc3ccc21
CC1(C)N=C(N)N=C(N)N1c1ccc2ccccc2c1
O=C(Nc1cc(Cl)ccc1O)c1ccc(Oc2ccc(C(=O)Nc3cc(Cl)ccc3O)cc2)cc1
FC(F)(F)c1cccc(CNCCCCCNCc2ccc(Cl)cc2)c1
CC(C)(C)c1ccc(CN2CCC(NC(=O)c3ccc(-c4ccccc4Cl)s3)CC2)cc1
CCc1cc2c(N)nc(N)nc2nc1-c1ccccc1
COc1ccc(CNCc2ccc(F)cc2)cc1-c1ccc(OC)c(S(=O)(=O)NCCN2CCCC2)c1
O=C(NCCc1ccc(Cl)c(Cl)c1)c1ccc(CNC(=O)c2ccc(O)c(-c3ccc(Cl)c(Cl)c3)c2)cc1
CCc1cn2c3c(cc(C(=O)N[C@@H](Cc4cc(F)cc(F)c4)[C@H](O)CNC4CC4)cc13)N(C)S(=O)(=O)CC2
O=C(NCCCCN1CC[C@@H]2c3cccc(O)c3CC[C@H]21)c1ccc(-c2ccccc2)cc1
CS(=O)(=O)c1ccc(CNCc2cccc(-c3cccc(-c4nc5ccc(F)cc5[nH]4)c3)c2)cc1
COc1cccc(CNC(=O)c2cnc(N3CCN(c4ccncc4)CC3)c(Cl)c2)c1
O=C(Cc1cnc[nH]1)Nc1ccc(-c2cccc(-c3nc4ccc(F)cc4[nH]3)c2)cc1
FC(F)(F)c1ccc2nccc(NN=Cc3ccc(Cl)cc3)c2c1
O=C(NCCCCN1CCC(c2ccc(OC(F)(F)F)cc2)CC1)c1ccc(NC(=O)c2ccc(Cl)cc2)cc1

target: Plasmodium falciparum protein kinase 6 (PK6, PF3D7_1337100) (UniProt Q8IDW1); experiment: PfPK6 kinase inhibitors, biochemical, TCAMS library (AID 1159586; call rule not given here); conditions: recombinant PfPK6, Kinase-Glo ATP depletion luminescence
Sequence (Q8IDW1 1-305): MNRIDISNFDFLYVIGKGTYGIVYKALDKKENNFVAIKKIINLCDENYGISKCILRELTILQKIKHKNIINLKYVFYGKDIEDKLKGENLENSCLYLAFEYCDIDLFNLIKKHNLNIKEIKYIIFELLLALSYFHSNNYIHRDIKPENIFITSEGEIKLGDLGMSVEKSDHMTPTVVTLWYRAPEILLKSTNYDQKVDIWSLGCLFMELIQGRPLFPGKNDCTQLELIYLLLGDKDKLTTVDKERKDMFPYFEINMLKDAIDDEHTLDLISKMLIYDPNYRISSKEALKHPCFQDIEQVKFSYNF

outcome, inactive:
CC(C)c1ccc(CN2CCCCC(NC(=O)c3cc(-c4ccccc4Cl)cs3)C2)cc1 (stereo not given)
Cc1cccc2[nH]c(-c3cccc(-c4cccc(CNCCCN5CCCC5=O)c4)c3)nc12
O=C(Nc1cccc(-c2cccc(-c3nc4ccccc4[nH]3)c2)c1)N[C@@H]1C[C@H]1c1ccccc1
O=C1C(c2ccccc2)=C(Nc2cc(Cl)cc(Cl)c2)c2ccccc21
O=C(NC1CC1)c1ccc(Cn2c(SCc3cccc(Cl)c3)nc3ccccc3c2=O)cc1
COc1ccc2nc(C)cc(NN=Cc3ccccc3Cl)c2c1
Clc1ccc2c(NCCNc3ccnc4cc(Cl)ccc34)ccnc2c1
O=C(Nc1cccc(CN2CCN(Cc3ccc(O)cc3)CC2)c1)c1ccc(Cl)c(Cl)c1
Cc1[nH]c(C)c(-c2ccc(CCc3ccc(N)cc3)cc2)c(=O)c1Cl
CC(CNC(=O)c1cc2c(Cl)cc(Cl)cc2[nH]1)CNc1cc(=O)c2ccccc2[nH]1 (stereo not given)
C=C[C@H]1CN(CCCCCCC)CC[C@H]1CCN(C)c1ccnc2ccc(OC)cc12
Fc1ccc2ncc(Cl)c(CCN3CCC(NCc4cc5c(cn4)OCCO5)CC3)c2c1
CC(C)(C)c1ccc(N2C(N)=NC(N)=NC2(C)C)cc1
CCN(CC(C)O)C(=O)c1ccc(-c2ccc(-c3nc4c(C)cccc4[nH]3)cc2)cc1 (stereo not given)
CN1CCC(C(=O)Nc2ccc(-c3cccc(-c4nc5ccc(C(F)(F)F)cc5[nH]4)c3)cc2)CC1
O=C1C(c2ccccc2)=C(Nc2ccc(Cl)cc2)c2ccccc21
Cc1cc(O)c(-c2cc(C(=O)Nc3cccnc3)[nH]n2)cc1C
CCCC(C)Nc1nc(C)cc(N[C@@H](CC(C)C)C(=O)NCc2ccc(C)cc2)n1 (stereo not given in full)
O=C(NC1CC1)c1cnc(N2CCCC(c3ccccc3)C2)c(Cl)c1 (stereo not given)
CCCCSc1c(CNCCCCCCNCc2ccc3ccccc3c2SCCCC)ccc2ccccc12
Cc1cccc2[nH]c(-c3ccc(-c4cccc(NC(=O)NCc5cccc(F)c5)c4)cc3)nc12
COc1ccc(CN(C)CCCSc2ccc(NC(=O)c3cccc4c(=O)cc(-c5ccccc5)[nH]c34)cc2)cc1OC
O=C(/C=C/c1ccc(Cl)c(Cl)c1)NCCCCCN1CCCN(C(=O)Nc2cccc(F)c2)CC1
NC(=O)COc1cccc2c1CCN(CCN1CCC(NC(=O)c3ccc(-c4ccc(Cl)cc4)cc3)CC1)C2
CN1CCC(NCc2cccc(-c3cccc(-c4nc5ccc(C(F)(F)F)cc5[nH]4)c3)c2)CC1
Cn1ncc2c3c(CCN4CCC(NCc5cc6c(cn5)OCCO6)CC4)c(Cl)cnc3ccc21
CC1(C)N=C(N)N=C(N)N1c1ccc2ccccc2c1
O=C(Nc1cc(Cl)ccc1O)c1ccc(Oc2ccc(C(=O)Nc3cc(Cl)ccc3O)cc2)cc1
FC(F)(F)c1cccc(CNCCCCCNCc2ccc(Cl)cc2)c1
CC(C)(C)c1ccc(CN2CCC(NC(=O)c3ccc(-c4ccccc4Cl)s3)CC2)cc1
CCc1cc2c(N)nc(N)nc2nc1-c1ccccc1
COc1ccc(CNCc2ccc(F)cc2)cc1-c1ccc(OC)c(S(=O)(=O)NCCN2CCCC2)c1
O=C(NCCc1ccc(Cl)c(Cl)c1)c1ccc(CNC(=O)c2ccc(O)c(-c3ccc(Cl)c(Cl)c3)c2)cc1
CCc1cn2c3c(cc(C(=O)N[C@@H](Cc4cc(F)cc(F)c4)[C@H](O)CNC4CC4)cc13)N(C)S(=O)(=O)CC2
O=C(NCCCCN1CC[C@@H]2c3cccc(O)c3CC[C@H]21)c1ccc(-c2ccccc2)cc1
CS(=O)(=O)c1ccc(CNCc2cccc(-c3cccc(-c4nc5ccc(F)cc5[nH]4)c3)c2)cc1
COc1cccc(CNC(=O)c2cnc(N3CCN(c4ccncc4)CC3)c(Cl)c2)c1
O=C(Cc1cnc[nH]1)Nc1ccc(-c2cccc(-c3nc4ccc(F)cc4[nH]3)c2)cc1
FC(F)(F)c1ccc2nccc(NN=Cc3ccc(Cl)cc3)c2c1
O=C(NCCCCN1CCC(c2ccc(OC(F)(F)F)cc2)CC1)c1ccc(NC(=O)c2ccc(Cl)cc2)cc1
